Source: PubChem BioAssay (EPA / NIEHS)
Activity calls are given as the source filed them. How the source made its calls: active means hit-call score of the fitted dose curve at least 0.9, where 1 is the maximum; inactive means score below 0.9.

Experiments:
[1] = ATG_GRE_CIS: Attagene CIS-FACTORIAL HepG2 Assay for human Glucocorticoid Response Elements (GRE) (AID 2282947); details: HepG2 GRE cis-reporter, Attagene multiplex mRNA; actives raise or lower the signal
Method in brief: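 Fluorescence intensity of reporter-specific cDNA fragments, separated by capillary electrophoresis, provides the signal. Constructs carry cis-regulating promoters in transiently transfected HepG2 liver cells; 24 h incubation; fitting is bidirectional against DMSO.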

[2] = ATG_ISRE_CIS: Attagene CIS-FACTORIAL HepG2 Assay for human Interferon Regulatory Factor 1 (IRF1) binding to an Interferon-Stimulated Response Element (ISRE) (AID 2282948); details: HepG2 ISRE cis-reporter (Attagene), mRNA transcription readout; actives raise or lower the signal
Method in brief: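 Endogenous transcription factor activity read as reporter transcript abundance via RT-PCR and capillary electrophoresis. HepG2 cells transiently transfected, 24 h chemical exposure. Gain or loss fitted against DMSO baseline.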

[3] = ATG_M_32_CIS: Attagene CIS-FACTORIAL HepG2 Assay for M32 Transcription Factor (Internal Marker) (AID 2282949); details: HepG2 Attagene cis-factorial M32 reporter, mRNA; actives raise or lower the signal;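 further: background control marker of the multiplexed CIS panel rather than a real target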
Method in brief: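 HepG2 human liver cells transiently transfected with cis-promoter-driven multiple reporter transcription units, dosed 24 h. Reporter mRNA quantified by RT-PCR, FAM-labelled primer extension, HpaI digest and capillary electrophoresis; bidirectional fit versus DMSO baseline.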

[4] = ATG_M_06_CIS: Attagene CIS-FACTORIAL HepG2 Assay for M06 Transcription Factor (Internal Marker) (AID 2282950); details: HepG2 Attagene CIS-FACTORIAL M06 internal marker reporter; actives raise or lower the signal
Method in brief: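 Internal background marker within multiplexed cis-reporter HepG2 system. Cells transiently transfected, dosed 24 h; reporter mRNA measured by RT-PCR, HpaI digestion and capillary electrophoresis. Bidirectional fit relative to DMSO.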

[5] = target: Hypoxia-inducible factor 1-alpha (Homo sapiens) (UniProt Q16665); test: ATG_HIF1a_CIS: Attagene CIS-FACTORIAL HepG2 Assay for human Hypoxia Inducible Factor 1 (HIF1A) (AID 2282951); details: HepG2 Attagene cis-factorial HIF1a reporter transcription; actives raise or lower the signal
Hypoxia-inducible factor 1-alpha (Homo sapiens), sequence (Q16665 whole entry, looked up): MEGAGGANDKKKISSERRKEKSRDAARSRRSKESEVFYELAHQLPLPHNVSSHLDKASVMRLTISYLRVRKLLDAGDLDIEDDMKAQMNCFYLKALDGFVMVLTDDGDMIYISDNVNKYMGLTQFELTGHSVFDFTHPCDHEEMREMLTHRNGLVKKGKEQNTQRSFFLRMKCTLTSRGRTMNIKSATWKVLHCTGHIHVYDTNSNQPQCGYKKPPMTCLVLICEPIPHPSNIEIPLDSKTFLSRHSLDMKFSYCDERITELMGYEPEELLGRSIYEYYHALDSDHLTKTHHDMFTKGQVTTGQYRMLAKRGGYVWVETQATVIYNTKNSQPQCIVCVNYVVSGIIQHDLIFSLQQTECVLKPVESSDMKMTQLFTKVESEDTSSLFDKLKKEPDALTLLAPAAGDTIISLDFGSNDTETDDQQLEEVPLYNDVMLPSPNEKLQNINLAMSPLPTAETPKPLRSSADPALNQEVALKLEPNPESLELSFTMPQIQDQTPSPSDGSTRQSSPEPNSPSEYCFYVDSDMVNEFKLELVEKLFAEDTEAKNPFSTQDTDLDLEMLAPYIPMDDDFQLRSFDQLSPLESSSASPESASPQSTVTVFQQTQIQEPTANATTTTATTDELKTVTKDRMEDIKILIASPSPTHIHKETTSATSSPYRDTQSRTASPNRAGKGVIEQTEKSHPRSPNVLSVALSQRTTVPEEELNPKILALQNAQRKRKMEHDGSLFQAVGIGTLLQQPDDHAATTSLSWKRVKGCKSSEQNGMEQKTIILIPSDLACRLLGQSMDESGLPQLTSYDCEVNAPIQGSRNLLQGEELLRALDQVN
Method in brief: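 Cis-element reporter constructs were transiently transfected into HepG2 cells, which were treated for 24 h; reporter RNA was reverse-transcribed, amplified, labelled and resolved by capillary electrophoresis.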

[6] = target: Hepatocyte nuclear factor 6 (Homo sapiens) (UniProt Q9UBC0); test: ATG_HNF6_CIS: Attagene CIS-FACTORIAL HepG2 Assay for human Hepatocyte Nuclear Factor 6 (HNF6) (AID 2282952); details: HepG2 Attagene cis-factorial HNF6 reporter transcription; actives raise or lower the signal
Hepatocyte nuclear factor 6 (Homo sapiens), sequence (Q9UBC0 whole entry, looked up): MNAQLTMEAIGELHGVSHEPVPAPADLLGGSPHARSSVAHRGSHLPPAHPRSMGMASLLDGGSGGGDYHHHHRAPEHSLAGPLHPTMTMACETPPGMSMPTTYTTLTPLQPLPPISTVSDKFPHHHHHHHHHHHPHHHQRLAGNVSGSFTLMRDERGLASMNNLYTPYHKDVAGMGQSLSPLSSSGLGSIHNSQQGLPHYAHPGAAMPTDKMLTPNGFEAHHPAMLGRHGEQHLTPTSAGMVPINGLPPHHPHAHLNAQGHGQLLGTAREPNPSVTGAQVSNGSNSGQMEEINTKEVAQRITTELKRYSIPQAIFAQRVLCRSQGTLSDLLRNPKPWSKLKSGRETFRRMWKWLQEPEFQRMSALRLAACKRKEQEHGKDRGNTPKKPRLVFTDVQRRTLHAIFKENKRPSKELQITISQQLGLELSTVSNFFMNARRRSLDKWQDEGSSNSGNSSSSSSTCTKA
Method in brief: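 Endogenous factor activity read in transiently transfected HepG2 via promoter-regulated reporter transcripts. RNA harvested 24 h post-dosing, reverse-transcribed, PCR-amplified, FAM-labelled, HpaI-digested and resolved by capillary electrophoresis; fitted in both directions against DMSO.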

[7] = target: Heat shock factor protein 1 (Homo sapiens) (UniProt Q00613); test: ATG_HSE_CIS: Attagene CIS-FACTORIAL HepG2 Assay for human Heat Shock Transcription Factor 1 (HSE) (AID 2282953); details: HepG2 HSE cis-reporter, Attagene RNA transcription; actives raise or lower the signal
Heat shock factor protein 1 (Homo sapiens), sequence (Q00613 whole entry, looked up): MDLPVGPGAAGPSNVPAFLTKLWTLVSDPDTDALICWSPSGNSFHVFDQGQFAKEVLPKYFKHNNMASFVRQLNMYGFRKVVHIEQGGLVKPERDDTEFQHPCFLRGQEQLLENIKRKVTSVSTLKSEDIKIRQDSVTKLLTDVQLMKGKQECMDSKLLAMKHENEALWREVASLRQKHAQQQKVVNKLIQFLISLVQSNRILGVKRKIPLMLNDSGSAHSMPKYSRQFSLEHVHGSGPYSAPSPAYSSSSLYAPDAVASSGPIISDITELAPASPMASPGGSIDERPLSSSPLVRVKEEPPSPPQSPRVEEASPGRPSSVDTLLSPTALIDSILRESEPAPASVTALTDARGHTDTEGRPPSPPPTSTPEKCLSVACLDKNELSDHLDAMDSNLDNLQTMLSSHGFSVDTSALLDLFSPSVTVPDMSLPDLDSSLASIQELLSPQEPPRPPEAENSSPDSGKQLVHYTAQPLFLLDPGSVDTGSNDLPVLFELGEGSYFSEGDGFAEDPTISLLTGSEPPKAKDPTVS
Method in brief: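 HepG2 cells transfected with cis-promoter reporter units sensing endogenous transcription factor activity; reporter mRNA quantified 24 h post-dose by RT-PCR and capillary electrophoresis of 6-FAM-labelled products. Bidirectional fitting against DMSO.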

[8] = ATG_MRE_CIS: Attagene CIS-FACTORIAL HepG2 Assay for human Metal Responsive Element (MRE) (AID 2282954); details: HepG2 MRE cis-reporter transcription, Attagene multiplex; actives raise or lower the signal
Method in brief: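 Measured here is mRNA induction from an MRE cis-element reporter in HepG2 after 24 h, quantified by fluorescence of labelled RT-PCR products on capillary electrophoresis; gain- and loss-of-signal fits use DMSO as baseline.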

[9] = ATG_PBREM_CIS: Attagene CIS-FACTORIAL HepG2 Assay for human Phenobarbital-responsive Enhancer Module (PBREM) (AID 2282955); details: HepG2 PBREM cis-reporter, Attagene multiplexed transcription; actives raise or lower the signal
Method in brief: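 Multiplexed cis-reporter readout in human hepatoma HepG2 cells; PBREM-regulated transcript quantified after 24 h exposure by fluorescent RT-PCR fragment analysis. Signal changes up or down fitted relative to DMSO.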

[10] = target: Paired box protein Pax-6 (Homo sapiens) (UniProt P26367); test: ATG_Pax6_CIS: Attagene CIS-FACTORIAL HepG2 Assay for human Paired Box 6 (PAX6) (AID 2282956); details: HepG2 CIS-FACTORIAL PAX6 reporter transcription, RNA readout; actives raise or lower the signal
Paired box protein Pax-6 (Homo sapiens), sequence (P26367 whole entry, looked up): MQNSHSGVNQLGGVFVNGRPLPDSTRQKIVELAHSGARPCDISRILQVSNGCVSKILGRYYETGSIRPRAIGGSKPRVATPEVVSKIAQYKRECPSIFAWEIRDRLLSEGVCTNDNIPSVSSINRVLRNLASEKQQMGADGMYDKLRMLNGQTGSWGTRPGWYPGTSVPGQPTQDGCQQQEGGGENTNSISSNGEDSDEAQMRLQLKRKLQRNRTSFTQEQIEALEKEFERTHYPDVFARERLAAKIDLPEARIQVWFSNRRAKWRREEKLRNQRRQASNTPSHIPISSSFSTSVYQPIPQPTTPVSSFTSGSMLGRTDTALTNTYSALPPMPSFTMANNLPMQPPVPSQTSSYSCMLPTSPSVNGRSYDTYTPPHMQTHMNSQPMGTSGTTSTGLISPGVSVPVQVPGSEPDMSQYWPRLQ
Method in brief: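 Read-out is reporter transcript level, measured by RT-PCR with fluorescent primer extension and capillary electrophoresis after 24 h dosing of transfected HepG2 cells. Activity in either direction fitted relative to DMSO control.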

[11] = ATG_PPRE_CIS: Attagene CIS-FACTORIAL HepG2 Assay for human Peroxisome Proliferator-activated Response Element (PPRE) (AID 2282958); details: HepG2 PPRE cis-element reporter, Attagene transcription factor profiling; actives raise or lower the signal
Method in brief: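 DMSO served as negative control and baseline for bidirectional curve fitting. Signal came from PPRE-regulated reporter mRNA in HepG2 cells, measured 24 h post-dosing by RT-PCR, 6-FAM primer extension and capillary electrophoresis.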

[12] = ATG_RORE_CIS: Attagene CIS-FACTORIAL HepG2 Assay for human RAR-related Orphan Receptor Element (RORE) (AID 2282959); details: HepG2 Attagene cis-factorial RORE reporter, mRNA; actives raise or lower the signal
Method in brief: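 Transfect HepG2 with MRTUs; treat 24 h; extract RNA; RT with oligo(dT); PCR with reporter-specific primers; 6-FAM primer extension; HpaI digest 2 h at 37 C; capillary electrophoresis. Fit vs DMSO, bidirectional.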

[13] = ATG_Sox_CIS: Attagene CIS-FACTORIAL HepG2 Assay for human SRY-box transcription factor (SOX) (AID 2282960); details: HepG2 Attagene cis-factorial SOX reporter, mRNA; actives raise or lower the signal
Method in brief: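 Fluorescence-labelled cDNA fragments from reporter transcripts, sized by CE, give the signal. Cells: HepG2, transiently transfected with cis-regulated reporter units. Exposure 24 h; DMSO negative control; bidirectional curve fitting.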

[14] = target: Transcription factor Sp1 (Homo sapiens) (UniProt P08047); test: ATG_Sp1_CIS: Attagene CIS-FACTORIAL HepG2 Assay for human Specificity Protein 1 (Sp1) (AID 2282961); details: HepG2 Sp1 cis-reporter transcription, actives raise or lower the signal
Transcription factor Sp1 (Homo sapiens), sequence (P08047 whole entry, looked up): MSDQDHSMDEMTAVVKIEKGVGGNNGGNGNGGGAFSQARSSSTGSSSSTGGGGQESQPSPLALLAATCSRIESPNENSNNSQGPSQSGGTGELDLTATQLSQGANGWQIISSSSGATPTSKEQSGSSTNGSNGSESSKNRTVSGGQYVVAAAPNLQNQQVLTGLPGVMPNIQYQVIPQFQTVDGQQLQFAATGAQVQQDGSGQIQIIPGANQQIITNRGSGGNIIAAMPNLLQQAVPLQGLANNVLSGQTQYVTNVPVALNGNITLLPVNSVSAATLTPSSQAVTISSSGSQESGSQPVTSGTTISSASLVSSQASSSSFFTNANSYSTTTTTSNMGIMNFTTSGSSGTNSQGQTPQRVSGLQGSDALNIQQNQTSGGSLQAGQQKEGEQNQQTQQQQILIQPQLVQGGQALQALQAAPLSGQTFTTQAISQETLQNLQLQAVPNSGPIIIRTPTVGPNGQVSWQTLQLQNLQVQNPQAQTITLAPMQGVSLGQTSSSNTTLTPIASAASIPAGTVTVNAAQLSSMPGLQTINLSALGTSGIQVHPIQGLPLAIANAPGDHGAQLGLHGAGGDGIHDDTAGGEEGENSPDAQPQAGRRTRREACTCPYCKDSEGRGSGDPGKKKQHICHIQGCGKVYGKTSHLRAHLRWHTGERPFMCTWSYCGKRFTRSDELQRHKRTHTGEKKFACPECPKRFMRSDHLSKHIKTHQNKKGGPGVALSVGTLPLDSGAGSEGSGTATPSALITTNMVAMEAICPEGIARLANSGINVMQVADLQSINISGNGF
Method in brief: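 Chemicals are dosed onto HepG2 cells transfected with multiple cis-promoter reporter constructs, and after 24 h reporter RNA is reverse-transcribed, PCR-amplified and resolved by capillary electrophoresis for fluorescence quantitation; activity is scored up or down against DMSO.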

[15] = ATG_SREBP_CIS: Attagene CIS-FACTORIAL HepG2 Assay for human Sterol Regulatory Element Binding (SREBP) (AID 2282962); details: HepG2 Attagene cis-factorial SREBP reporter, mRNA; actives raise or lower the signal
Method in brief: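 Endogenous SREBP activity read as cis-element-driven reporter transcript in transiently transfected HepG2, 24 h post-dosing; quantified via RT-PCR plus capillary electrophoresis of fluorescent fragments. Gain or loss of signal fitted relative to DMSO baseline.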

[16] = ATG_TA_CIS: Attagene CIS-FACTORIAL HepG2 Assay for human TA Basal Promoter (AID 2282964); details: HepG2 Attagene CIS-factorial TA basal promoter reporter; actives raise or lower the signal
Method in brief: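 HepG2 cells transiently transfected with multiple reporter units under cis promoter elements, reporting endogenous transcription factor activity; this endpoint tracks the TA basal promoter as background control. Reporter mRNA after 24 h dosing measured by RT-PCR/capillary electrophoresis; bidirectional fits versus DMSO.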

[17] = ATG_TCF_b_cat_CIS: Attagene CIS-FACTORIAL HepG2 Assay for human T-Cell-Factor with beta-catenin (TCF/b-cat) (AID 2282965); details: HepG2 TCF/beta-catenin cis-reporter transcription, actives raise or lower the signal
Method in brief: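 Cells of the HepG2 line carry transiently transfected reporter units whose promoters respond to endogenous factors. Twenty-four hours post-dosing, reporter mRNA induction is measured by fluorescent RT-PCR and capillary electrophoresis, with DMSO as baseline.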

[18] = ATG_TAL_CIS: Attagene CIS-FACTORIAL HepG2 Assay for human TAL Basal Promoter (AID 2282966); details: HepG2 Attagene cis-factorial TAL promoter reporter; actives raise or lower the signal;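 further: background control endpoint measuring basal TAL promoter reporter mRNA not a specific factor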
Method in brief: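 Background-control endpoint: basal TAL promoter reporter transcripts in transiently transfected HepG2, measured 24 h after dosing. Read-out by RT-PCR with fluorescent primer extension and capillary electrophoresis; gain or loss of signal fitted relative to DMSO.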

[19] = target: Signal transducer and activator of transcription 3 (Homo sapiens) (UniProt P40763); test: ATG_STAT3_CIS: Attagene CIS-FACTORIAL HepG2 Assay for human Signal Transducer and Activator of Transcription 3 (STAT3) (AID 2282963); details: HepG2, Attagene cis-factorial STAT3 reporter transcription; actives raise or lower the signal
Signal transducer and activator of transcription 3 (Homo sapiens), sequence (P40763 whole entry, looked up, the tested form may be a part): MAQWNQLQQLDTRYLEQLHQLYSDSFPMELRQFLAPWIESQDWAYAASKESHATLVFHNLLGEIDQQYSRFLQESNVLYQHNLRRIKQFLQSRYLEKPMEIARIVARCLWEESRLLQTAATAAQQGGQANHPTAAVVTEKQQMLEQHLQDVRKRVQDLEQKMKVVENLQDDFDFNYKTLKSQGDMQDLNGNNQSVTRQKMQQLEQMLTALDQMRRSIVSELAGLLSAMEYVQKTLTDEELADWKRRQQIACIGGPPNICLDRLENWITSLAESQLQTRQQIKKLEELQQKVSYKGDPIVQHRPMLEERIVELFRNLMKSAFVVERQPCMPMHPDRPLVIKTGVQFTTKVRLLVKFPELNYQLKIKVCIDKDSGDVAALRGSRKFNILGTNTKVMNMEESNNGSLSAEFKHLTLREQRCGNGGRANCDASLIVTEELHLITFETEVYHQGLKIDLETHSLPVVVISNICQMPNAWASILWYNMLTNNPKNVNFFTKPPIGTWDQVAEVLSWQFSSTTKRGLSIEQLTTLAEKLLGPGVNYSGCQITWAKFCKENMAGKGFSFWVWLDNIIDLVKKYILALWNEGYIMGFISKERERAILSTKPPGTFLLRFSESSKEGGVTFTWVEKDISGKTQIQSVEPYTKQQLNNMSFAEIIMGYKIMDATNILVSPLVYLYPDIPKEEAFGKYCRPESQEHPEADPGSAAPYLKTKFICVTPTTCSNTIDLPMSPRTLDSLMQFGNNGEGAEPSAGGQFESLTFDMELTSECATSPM
Method in brief: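 Fluorescence intensity of 6-FAM-labelled reporter fragments, separated by capillary electrophoresis after RT-PCR, gave the signal. Cells were HepG2 transfected with cis-element reporter units and treated 24 h; fitting was bidirectional relative to DMSO.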

[20] = ATG_PXRE_CIS: Attagene CIS-FACTORIAL HepG2 Assay for human Pregnane X Receptor Element (PXRE) (AID 2282957); details: HepG2 Attagene CIS-FACTORIAL PXRE reporter, mRNA; actives raise or lower the signal
Method in brief: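 Reporter transcripts under endogenous PXR-responsive cis-regulation quantified from total RNA of transfected HepG2 cells 24 h post-dosing, via RT-PCR with fluorescent primer extension and capillary electrophoresis. Gain or loss of signal fitted against DMSO baseline.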

Measured: AC50

CCNc1nc(Cl)nc(NC(C)(C)C)n1
not listed: [19] | [20]
inactive: all other assays above

N#C/C=C/c1ccccc1
not listed: [20]
inactive: all other assays above

ClC1=C(Cl)C2(Cl)C3C(Cl)C(Cl)CC3C1(Cl)C2(Cl)Cl (centres undefined)
active: [7] 50 µM | [8] 41.2 µM | [20] 2.38 µM | [16] 39.1 µM | [17] 27.1 µM
not listed: [13]
inactive: all other assays above

Cc1cc(C)c(C(=O)P(=O)(c2ccccc2)c2ccccc2)c(C)c1
inactive: [2] | [5] | [9] | [10] | [11] | [13] | [14] | [17] | [18]
active: [1] 57.7 µM | [3] 53.1 µM | [4] 60.7 µM | [6] 50.7 µM | [7] 62.5 µM | [8] 17.9 µM | [12] 51 µM | [15] 41.1 µM | [19] 53.7 µM | [16] 45 µM

CC(C)Nc1ccc(Nc2ccccc2)cc1
active: [2] 43.2 µM | [7] 49.6 µM | [20] 1.97 µM
inactive: all other assays above

C=C(C)C(=O)OCC1CO1 (centres undefined)
not listed: [20]
inactive: all other assays above

CCOP(=S)(OCC)SCSc1ccc(Cl)cc1
active: [9] 5.81 µM
not listed: [13] | [19] | [20]
inactive: all other assays above

O=S(=O)(c1ccc(O)cc1)c1ccc(O)cc1
active: [20] 35.9 µM
not listed: [12]
inactive: all other assays above

ClC(Cl)=C(c1ccc(Cl)cc1)c1ccccc1Cl
active: [1] 124 µM | [7] 41.7 µM | [8] 100 µM | [10] 100 µM | [20] 2.77 µM | [11] 55.3 µM | [14] 27.3 µM | [15] 98.5 µM | [18] 177 µM
not listed: [12]
inactive: all other assays above

CC(=O)c1ccc(-c2ccccc2)cc1
active: [20] 27.2 µM
inactive: all other assays above

CCN(CC)C1CCCCC1
not listed: [4] | [20]
inactive: all other assays above

Cc1ccc(N)cc1N
not listed: [4] | [13] | [20]
inactive: all other assays above

CC(Cc1ccc(OCC(=O)O)cc1)NCC(O)c1csc(C(F)(F)F)n1 (centres undefined)
not listed: [4] | [11]
inactive: all other assays above

O=C(O)C1C(C(=O)O)C2(Cl)C(Cl)=C(Cl)C1(Cl)C2(Cl)Cl (centres undefined)
not listed: [4] | [5] | [11] | [19] | [20]
inactive: all other assays above

Cc1cccc(N)c1
not listed: [1] | [9] | [13]
inactive: all other assays above
